High-throughput results: PubChem, The Scripps Research Institute Molecular Screening Center
In the library only some 2.3% were active in any assay of this set; here they are far more common.
EBNA-1 inh = blocks EBNA-1 binding to DNA; EBNA-1 DNA binding, fluorescence polarization; inhibition, % at 14.8 µM; 300,000 tested, 0.34% active; in the data active means inhibition above about 28%
PP1 inh = counter-screen for PP5 inhibitors: inhibitors of human PP1-alpha | P62136 | purified PP1alpha, OMFP fluorescence | inhibition, % at 6.7 µM | 320,000 tested, 0.9% active;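 active means inhibition above the mean inhibition of all tested compounds plus 3 SD, computed separately for each screening campaign, cut at about 15% in these data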
ZTA counter = ZTA (EBV) inhibition in EBNA-1 counter-screen. inhibition, % at 11 µM. 320,000 tested, 0.15% active. ZTA-DNA binding, fluorescence polarization. AID 2234. P03206; in the data active means inhibition above about 33%
MsrA inhibitor = inhibits bovine methionine sulfoxide reductase A | purified bovine MsrA, absorbance read-out | inhibition, % at 15.5 µM | 360,000 tested, 0.75% active | AID 651718
MsrA act = activators of bovine methionine sulfoxide reductase A; purified bovine MsrA, absorbance read-out; activation, % at 10.6 µM; 360,000 tested, 0.3% active; AID 602163; in the data active means activation above about 7.5%
PP5 primary = inhibitors of human protein phosphatase 5 (PP5). P53041. purified PP5c, OMFP substrate fluorescence. inhibition, % at 6.7 µM. 320,000 tested, 0.18% active. AID 1987;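 active means inhibition above the campaign's mean inhibition across all tested compounds plus 3 SD, cut at about 9.5% in these data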
Target sequence (P53041 whole entry, looked up): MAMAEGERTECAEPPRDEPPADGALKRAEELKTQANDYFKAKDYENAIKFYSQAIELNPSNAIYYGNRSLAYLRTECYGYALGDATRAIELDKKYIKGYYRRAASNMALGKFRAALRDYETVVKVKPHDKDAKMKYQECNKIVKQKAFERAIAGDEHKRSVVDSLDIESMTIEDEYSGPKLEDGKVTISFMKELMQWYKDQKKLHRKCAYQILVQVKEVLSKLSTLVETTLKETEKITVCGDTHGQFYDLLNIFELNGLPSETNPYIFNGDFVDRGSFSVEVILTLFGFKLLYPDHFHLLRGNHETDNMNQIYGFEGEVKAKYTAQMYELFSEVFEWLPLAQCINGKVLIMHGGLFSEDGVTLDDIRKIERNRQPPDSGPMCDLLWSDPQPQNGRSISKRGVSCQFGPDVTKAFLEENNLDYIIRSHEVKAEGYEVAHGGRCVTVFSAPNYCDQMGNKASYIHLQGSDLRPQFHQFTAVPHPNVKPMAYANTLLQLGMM
ZTA inh confirm = EBV ZTA DNA binding inhibition, confirmation; shares compounds with ZTA counter; Zta-ZRE DNA binding, fluorescence polarization; inhibition, % at 11.1 µM; 320 tested, 30% active;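 active means mean inhibition across triplicate runs above the hit threshold derived for the original primary screen, cut at about 33% in these data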
EBNA1 counter = counter-screen for ZTA inhibitors: EBNA-1 DNA binding inhibition; shares compounds with ZTA counter; fluorescence polarization; inhibition, % at 14.8 µM; 320 tested, under 10 active; call rule not given here
PP1 inh confirm = confirmation of human PP1 phosphatase inhibitors. shares compounds with PP1 inh. purified PP1alpha, OMFP substrate fluorescence. inhibition, % at 6.7 µM. 1,900 tested, 52% active. AID 2358;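 active means mean PP1 inhibition above a set limit taken from the earlier primary screen, cut at about 15% in these data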
PP5 inh counter = counter-screen for PP1 inhibitors: human PP5 phosphatase inhibition; shares compounds with PP1 inh; purified PP5c, OMFP fluorescence; inhibition, % at 6.7 µM; 1,900 tested, 4% active; AID 2360;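 active means mean PP5 inhibition over triplicate wells above about 9.5% taken from the earlier PP1 screen, limit read from the data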
MsrA inh confirm = confirmation of bovine MsrA inhibitors; inhibition, % at 15.5 µM; AID 651822; shares compounds with MsrA inhibitor; 2,300 tested, 41% active; purified bovine MsrA, absorbance read-out;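 further: coupled to thioredoxin reductase with NADPH and selenocystamine and DMSO as substrate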
A number is an active result; - = inactive; . = no result given. Unless noted, no stated cut-off is given here; in the data, active means inhibition above about 4.5%; inactive means the rest.

SMILES	EBNA-1 inh	PP1 inh	ZTA counter	MsrA inhibitor	MsrA act	PP5 primary	PP1 inh confirm	PP5 inh counter	others
O=C(O)COc1ccccc1C(Nc1cccnc1)c1cc(Cl)c2cccnc2c1O (stereo unspecified)	.	.	.	.	-	.	.	.
CCSc1nnc(-c2ccccc2N=Cc2c(C)[nH]n(-c3ccccc3)c2=O)c(=O)[nH]1	-	-	-	-	-	-	.	.
Cc1ccc(S(=O)(=O)N(CC(=O)N=Nc2c(O)[nH]c3ccccc23)c2ccc(C)c(C)c2)cc1	-	19	-	-	-	-	19	-
Oc1ccc(/C=N/Nc2cccc3cccnc23)c(O)c1	-	-	-	-	-	-	.	.
Cc1cc(C(=O)N2CCCC(Nc3ccc(C(C)C)cc3)C2)nn1C (stereo unspecified)	-	47.3	-	-	-	-	-	-
CCOC(=O)N1CCN(S(=O)(=O)c2ccc(C(=O)Nc3nnc(CSC)o3)cc2)CC1	-	18	-	-	-	-	-	-
Cc1cccc(OCCOC(=O)CN2C(=O)NC3(CCCC3)C2=O)c1	-	-	-	-	-	-	.	.
N#Cc1c(-c2ccccc2)nc(SCc2ccc(Cl)cc2)[nH]c1=O	-	17.9	-	-	-	-	-	-
Cc1c(NC(=O)c2cccc(-c3cc4ccccc4oc3=O)c2)cccc1-c1nc2ncccc2o1	-	23	-	-	-	-	31	-
COc1cccc2cc(/C(C)=N/Nc3nc(-c4cc(C)ccc4C)cs3)c(=O)oc12	-	20	-	-	-	-	19	-
CN(C)c1ccc(N=C/C=C2\N(C)c3ccccc3C2(C)C)cc1	-	-	163.1	5.0	-	-	.	.	ZTA inh confirm=-;EBNA1 counter=-;MsrA inh confirm=-
O=C(N[C@H](C(=O)N1CCC[C@H]1C(=O)NCCc1ccccc1Cl)c1ccccc1)c1ccco1	.	.	.	-	.	.	.	.
COc1cccc(C(=O)N[C@H](C(=O)N2CCC[C@H]2C(=O)NCc2ccccc2)C(C)C)c1	.	.	.	-	.	.	.	.
Cc1ccc(S(=O)(=O)N(C)C)cc1NC(=O)COC(=O)CCC(=O)c1cccs1	-	-	-	-	-	-	.	.
Cc1ccn2c(Nc3ccccc3)c(-c3ccccn3)nc2c1	-	30.7	-	-	-	-	33.0	-
O=C(NC(c1ccccc1)c1cnccn1)C1CCN(CCOc2ccc(Cl)cc2Cl)CC1 (stereo unspecified)	.	.	.	-	-	.	.	.
Cc1ccc(/C(O)=C2/C(=O)C(=O)N(c3ccccn3)C2c2cccc([N+](=O)[O-])c2)cc1 (stereo unspecified)	-	18.3	-	-	-	-	-	-
COc1ccc(S(=O)(=O)/N=C2\C=C(Nc3ccc(O)cc3)C(=O)c3ccccc32)cc1	-	-	35.0	34.8	-	-	.	.	ZTA inh confirm=-;EBNA1 counter=-;MsrA inh confirm=33.5
CC(C)(C)OC(=O)C[C@H]1C/C=C\C[C@H](CC(=O)NCCO)C(=O)N[C@@H](c2ccccc2)COC1=O	.	.	.	-	-	.	.	.
COc1ccc(-c2coc3c(CN4CCCCC4)c(O)c(CN4CCCCC4)c(O)c3c2=O)cc1	-	29.0	73.0	.	.	-	-	-	ZTA inh confirm=-;EBNA1 counter=-
O=C1CCCC(O)=C1N=Nc1ccc(Cl)c(Cl)c1	-	-	-	-	-	-	.	.
COc1ccc(C(C#N)=Cc2ccc(N(C)CCC#N)cc2)cc1	.	.	.	-	-	.	.	.
O=S(=O)(NCc1ccccc1Cl)c1cccs1	-	-	-	-	-	-	.	.
COc1ccc(N/C=C(\C#N)S(=O)(=O)c2ccc(Cl)cc2)c(OC)c1	-	-	-	-	-	-	.	.
COc1cc2[nH]c3c(=O)n4c(nc3c2cc1OC)SCCC4	-	-	-	-	-	-	.	.
